Data: the supplement of paper PMC8728848
About 410 targets per protein were measured; listed, in parts, are those with the strongest signals and a random draw of the rest.

Tests used:
Experiment in all cases: glycan array binding signal (z-score within array); higher = stronger binding
Conditions in all cases: glycan notation: IUPAC condensed, linker removed
GalNAc(a1-3)GalNAc = biological target: GalNAc(a1-3)GalNAc
Summary of the method: (§1)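 Columns mapping to the same glycan were averaged after glycan names were converted to IUPAC-condensed notation. The data come from 3228 arrays in the Consortium for Functional Glycomics database, limited to those with an available protein sequence. Binding is reported as a within-array Z-score averaged across arrays of one protein sequence and across linkers.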

[1] = biological target: GalNAc(a1-3)GalNAc(b1-3)Gal(a1-4)Gal(b1-4)GlcNAc
Summary of the method: as §1

Glc(b1-4)Glc = biological target: Glc(b1-4)Glc
Summary of the method: as §1

[2] = biological target: GlcNAc(a1-4)Gal(b1-4)GlcNAc
Summary of the method: as §1

[3] = biological target: GlcNAc(a1-4)Gal(b1-4)GlcNAc(b1-3)Gal(b1-4)GlcNAc
Summary of the method: as §1

[4] = biological target: GlcNAc(b1-2)[GlcNAc(b1-4)]Man(a1-3)[GlcNAc(b1-4)][GlcNAc(b1-2)[GlcNAc(b1-6)]Man(a1-6)]Man(b1-4)GlcNAc(b1-4)[Fuc(a1-6)]GlcNAc
Summary of the method: as §1

[5] = biological target: GlcNAc(b1-2)[GlcNAc(b1-6)]Man(a1-6)[GlcNAc(b1-2)Man(a1-3)]Man(b1-4)GlcNAc(b1-4)[Fuc(a1-6)]GlcNAc
Summary of the method: as §1

[6] = biological target: GlcNAc(b1-4)Gal(b1-4)GlcNAc
Summary of the method: as §1

[7] = biological target: GlcNAc(b1-6)Gal(b1-4)GlcNAc
Summary of the method: as §1

Man(a1-6)Man = biological target: Man(a1-6)Man
Summary of the method: as §1

[8] = biological target: Neu5Ac(a2-3)Gal(b1-3)GlcNAc(b1-2)Man(a1-3)[GlcNAc(b1-4)][Neu5Ac(a2-3)Gal(b1-3)GlcNAc(b1-2)Man(a1-6)]Man(b1-4)GlcNAc(b1-4)GlcNAc
Summary of the method: as §1

[9] = biological target: Neu5Ac(a2-3)Gal(b1-3)GlcNAc6S
Summary of the method: as §1

[10] = biological target: Neu5Ac(a2-3)Gal(b1-4)GlcNAc(b1-3)Gal(b1-4)GlcNAc(b1-3)Gal(b1-4)GlcNAc(b1-2)Man(a1-3)[Neu5Ac(a2-3)Gal(b1-4)GlcNAc(b1-3)Gal(b1-4)GlcNAc(b1-3)Gal(b1-4)GlcNAc(b1-2)Man(a1-6)]GalNAc
Summary of the method: as §1

[11] = biological target: Neu5Ac(a2-3)Gal(b1-4)GlcNAc(b1-3)Gal(b1-4)GlcNAc(b1-3)[Neu5Ac(a2-3)Gal(b1-4)GlcNAc(b1-3)Gal(b1-4)GlcNAc(b1-6)]GalNAc
Summary of the method: as §1

[12] = biological target: Neu5Ac(a2-3)Gal6S(b1-4)GlcNAc
Summary of the method: as §1

[13] = biological target: Neu5Ac(a2-3)[GalNAc(b1-4)]Gal(b1-4)GlcNAc(b1-3)GalNAc
Summary of the method: as §1

[14] = biological target: Neu5Ac(a2-6)Gal(b1-4)GlcNAc(b1-6)[Gal(b1-3)]GalNAc
Summary of the method: as §1

[15] = biological target: Neu5Ac(a2-8)Neu5Ac(a2-3)Gal(b1-4)GlcNAc
Summary of the method: as §1

[16] = biological target: Neu5Ac9Ac(a2-3)Gal(b1-4)GlcNAc
Summary of the method: as §1

B1: PX15618B-bfa-464-25-464 (Bacteroides fragilis) (protein)
chain: DQEPPLYVNENDIFTSPTRIEATLNGLYAAIKNTGTKSLMGGKSYLVFDNRGDDVINISNNLVTLFNTYNMNVGITDAENADTWTYAYLAINKVNTFLQSLEGAREVAGENYDRYVQEAKFVRALAYYYLNNLYPTPYSVNPDAKSVPLRLTAEAGTENNNMPRSTVKQIYEHILSDLENISALDTEVNTYTGVTHATQAAANMLKMRVYMAMNEWDKAITAGELVTGYSLPEDVTLIYKAPYFSQESIFSLPMADTNIPNTQQSLAEYYYDGKIMLIDTKSGIMSKPDYSLATDKRIIAFKGEKDLLMKFTDAKTKLQWVPIFRYAETLLDLAECYANKAGGEATAKSLLKQVRGRSVDAATDPLNIDNLSGDALKEAIYNEKRLEFIGEGIRGIDIMRRGEHFIKVGENETINVGPSDEKYTWPIPQVELLLNKDINK
In the case of B1, the “glycan array binding signal (z-score)” value (GalNAc(a1-3)GalNAc) is reported as -0.504, the “glycan array binding signal (z-score)” value [1] is reported as -0.273 and the “glycan array binding signal (z-score)” value (Glc(b1-4)Glc) is reported as -0.138. The “glycan array binding signal (z-score)” value [2] was -0.125, the “glycan array binding signal (z-score)” value [3] was -0.455 and the “glycan array binding signal (z-score)” value [4] was 0.399. For the same binder, the “glycan array binding signal (z-score)” value [5] was 0.701, the “glycan array binding signal (z-score)” value [6] was 1.25 and the “glycan array binding signal (z-score)” value [7] was -0.393. For the same binder, the “glycan array binding signal (z-score)” value (Man(a1-6)Man) was 0.302, the “glycan array binding signal (z-score)” value [8] was 0.609 and the “glycan array binding signal (z-score)” value [9] was -0.374. The “glycan array binding signal (z-score)” value [10] was 3.29, the “glycan array binding signal (z-score)” value [11] was 0.164 and the “glycan array binding signal (z-score)” value [12] was -0.187. The “glycan array binding signal (z-score)” value [13] was 0.625, the “glycan array binding signal (z-score)” value [14] was 1.16 and the “glycan array binding signal (z-score)” value [15] was -0.48. For the same binder, the “glycan array binding signal (z-score)” value [16] was 0.409.
